Assay [1] deals with PRMT1 (protein arginine N-methyltransferase 1). As to the kind of experiment: PRMT1 binders on small-molecule microarrays, primary screen, biochemical, small-molecule microarray, 635 nm fluorescence (AID 1088).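 Also: binding of Prmt1 protein to compounds spotted on small-molecule microarray slides.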 To be noted: small-molecule microarray binding, higher = more signal.
Assay [2] is described as follows: yeast growth modulation, basal conditions, primary screen, YJM789 clinical isolate, OD600, 24 h (AID 1089).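 Also: growth of clinical yeast isolate S. cerevisiae YJM 789 seeded 1000 cells per well; test concentration not given here.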 To be noted: S. cerevisiae YJM789 growth, higher = more signal, called active from +8 up or from −8 down.
The nature of assay [3]: fission yeast growth modulation, primary screen, strain 972, OD600, 24 h, no modulator (AID 1090).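 Also: basal condition with compound alone and no growth modifier present; test concentration not given here.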 To be noted: S. pombe 972 growth, higher = more signal, called active from +8 up or from −8 down.
The nature of assay [4]: S. cerevisiae growth modulation with rapamycin, primary screen, strain BY4716, OD600, 96 h (AID 1091). Also: test concentration not given here. To be noted: higher = more signal, called active from +8 up or from −8 down.
Assay [5] addresses Torsin-1A-interacting protein 2 (Homo sapiens) (UniProt Q8NFQ8). As to the kind of experiment: LULL1 binders on small-molecule microarray, primary screen, cell lysate, human LULL1 lysate, 635/667 nm fluorescence (AID 1092).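 Also: probe is lysate of COS7 cells overexpressing human LULL1; score merges per-feature 667 nm fluorescence with signal-to-noise.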 The following applies: hLULL1 lysate binding, 635 nm fluorescence, higher = more signal.
Assay [6] is described as follows: E. coli growth modulation, two-sided OD650, primary screen, E. coli filamentation project, strain DRC41, 24 h (AID 1093).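 Also: MC1000 strain lacking acrAB efflux and sulA so SOS filamentation is blocked; test concentration not given here.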 The following applies: OD650, 24 h, higher = more signal, called active from +8 up or from −8 down.
A short description of assay [7]: small-molecule microarray binders of probe aLefty2, primary screen, biochemical, biotinylated probe, 635/667 nm fluorescence (AID 1094).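 Also: score merges spot fluorescence near 667 nm with spot signal-to-noise ratio.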 The following applies: higher = more signal.
For assay [8], the system named is Noggin (protein binding on small-molecule microarray). The experiment in a line: Noggin binders on small-molecule microarray, primary screen, biochemical, 635/667 nm fluorescence (AID 1095).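 Also: score merges 667 nm feature fluorescence with signal to noise over triplicate slides.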 To be noted: 635 nm fluorescence, higher = more signal.
In assay [9] the target is Neurogenic locus notch homolog protein 3 (Homo sapiens) (UniProt Q9UM47). As to the kind of experiment: NOTCH3 binders on small-molecule microarray, primary screen, biochemical, 635/667 nm fluorescence (AID 1096). The following applies: NOTCH3 binding, 635 nm fluorescence, higher = more signal.
Chain of Neurogenic locus notch homolog protein 3 (Homo sapiens) (Q9UM47 whole entry, looked up): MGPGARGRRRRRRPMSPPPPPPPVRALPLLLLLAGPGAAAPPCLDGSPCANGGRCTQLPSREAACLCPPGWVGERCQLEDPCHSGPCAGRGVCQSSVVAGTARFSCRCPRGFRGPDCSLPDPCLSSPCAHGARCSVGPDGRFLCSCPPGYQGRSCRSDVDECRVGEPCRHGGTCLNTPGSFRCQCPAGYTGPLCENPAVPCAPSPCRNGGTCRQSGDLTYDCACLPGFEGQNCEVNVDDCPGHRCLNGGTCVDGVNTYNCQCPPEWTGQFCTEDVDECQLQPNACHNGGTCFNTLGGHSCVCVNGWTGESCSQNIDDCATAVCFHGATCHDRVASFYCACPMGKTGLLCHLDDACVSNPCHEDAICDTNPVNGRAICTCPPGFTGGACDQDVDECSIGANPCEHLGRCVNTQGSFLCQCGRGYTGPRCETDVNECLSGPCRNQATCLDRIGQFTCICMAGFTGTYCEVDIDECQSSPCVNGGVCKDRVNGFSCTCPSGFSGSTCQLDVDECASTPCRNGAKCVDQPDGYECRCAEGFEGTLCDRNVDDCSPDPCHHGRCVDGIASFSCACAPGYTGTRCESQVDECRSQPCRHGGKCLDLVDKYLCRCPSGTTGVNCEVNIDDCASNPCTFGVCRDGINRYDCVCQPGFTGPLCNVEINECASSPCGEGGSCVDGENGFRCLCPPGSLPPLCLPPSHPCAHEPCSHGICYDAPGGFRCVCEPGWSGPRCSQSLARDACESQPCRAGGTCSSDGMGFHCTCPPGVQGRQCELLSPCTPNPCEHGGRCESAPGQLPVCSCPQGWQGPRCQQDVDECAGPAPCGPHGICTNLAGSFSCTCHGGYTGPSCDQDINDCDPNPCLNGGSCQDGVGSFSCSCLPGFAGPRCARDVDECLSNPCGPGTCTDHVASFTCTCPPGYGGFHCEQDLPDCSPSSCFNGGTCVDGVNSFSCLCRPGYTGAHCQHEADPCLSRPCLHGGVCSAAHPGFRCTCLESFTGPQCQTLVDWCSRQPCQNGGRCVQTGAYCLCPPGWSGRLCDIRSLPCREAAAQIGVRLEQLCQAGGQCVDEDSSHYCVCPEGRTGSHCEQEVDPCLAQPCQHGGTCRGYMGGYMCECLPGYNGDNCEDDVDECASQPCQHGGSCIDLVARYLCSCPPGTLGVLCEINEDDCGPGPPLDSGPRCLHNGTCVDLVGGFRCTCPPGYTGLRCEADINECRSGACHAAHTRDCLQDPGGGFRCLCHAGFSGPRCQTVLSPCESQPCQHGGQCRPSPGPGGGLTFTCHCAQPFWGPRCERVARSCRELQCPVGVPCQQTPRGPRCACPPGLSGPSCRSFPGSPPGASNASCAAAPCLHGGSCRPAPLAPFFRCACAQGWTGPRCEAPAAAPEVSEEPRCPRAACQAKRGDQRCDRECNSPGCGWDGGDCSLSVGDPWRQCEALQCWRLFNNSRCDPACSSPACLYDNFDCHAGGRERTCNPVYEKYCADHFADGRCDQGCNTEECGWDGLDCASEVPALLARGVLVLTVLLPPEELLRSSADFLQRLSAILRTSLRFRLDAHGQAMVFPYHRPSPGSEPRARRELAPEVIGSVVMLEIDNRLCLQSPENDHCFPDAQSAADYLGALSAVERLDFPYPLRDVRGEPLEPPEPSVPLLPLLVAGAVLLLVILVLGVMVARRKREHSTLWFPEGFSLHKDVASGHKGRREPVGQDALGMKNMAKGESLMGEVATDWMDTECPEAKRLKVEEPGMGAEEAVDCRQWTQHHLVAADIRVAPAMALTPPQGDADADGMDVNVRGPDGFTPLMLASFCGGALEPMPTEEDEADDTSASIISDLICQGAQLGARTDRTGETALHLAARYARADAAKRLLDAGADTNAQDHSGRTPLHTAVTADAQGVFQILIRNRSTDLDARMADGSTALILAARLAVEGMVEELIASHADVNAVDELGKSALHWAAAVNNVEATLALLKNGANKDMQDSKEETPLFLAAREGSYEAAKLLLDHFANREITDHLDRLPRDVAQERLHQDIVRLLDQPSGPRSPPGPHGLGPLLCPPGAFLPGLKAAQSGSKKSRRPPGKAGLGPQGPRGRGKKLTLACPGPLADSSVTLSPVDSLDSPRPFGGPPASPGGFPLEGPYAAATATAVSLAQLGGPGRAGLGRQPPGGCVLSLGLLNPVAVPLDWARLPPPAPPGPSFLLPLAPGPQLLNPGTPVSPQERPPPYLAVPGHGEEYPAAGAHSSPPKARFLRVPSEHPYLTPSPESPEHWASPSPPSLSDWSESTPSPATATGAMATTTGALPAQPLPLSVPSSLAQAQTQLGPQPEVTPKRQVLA
Assay [10] is described as follows: small-molecule microarray binders of probe aEGFR, primary screen, biochemical, biotinylated probe, 635/667 nm fluorescence (AID 1097).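 Also: probe is a biotinylated anti-EGFR antibody binding compounds printed on slides; score combines fluorescence near 667 nm and signal to noise of each spot.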 To be noted: higher = more signal.

Structures are written as SMILES. The source made the active and inactive calls.

Chain of Torsin-1A-interacting protein 2 (Homo sapiens) (Q8NFQ8 whole entry, looked up): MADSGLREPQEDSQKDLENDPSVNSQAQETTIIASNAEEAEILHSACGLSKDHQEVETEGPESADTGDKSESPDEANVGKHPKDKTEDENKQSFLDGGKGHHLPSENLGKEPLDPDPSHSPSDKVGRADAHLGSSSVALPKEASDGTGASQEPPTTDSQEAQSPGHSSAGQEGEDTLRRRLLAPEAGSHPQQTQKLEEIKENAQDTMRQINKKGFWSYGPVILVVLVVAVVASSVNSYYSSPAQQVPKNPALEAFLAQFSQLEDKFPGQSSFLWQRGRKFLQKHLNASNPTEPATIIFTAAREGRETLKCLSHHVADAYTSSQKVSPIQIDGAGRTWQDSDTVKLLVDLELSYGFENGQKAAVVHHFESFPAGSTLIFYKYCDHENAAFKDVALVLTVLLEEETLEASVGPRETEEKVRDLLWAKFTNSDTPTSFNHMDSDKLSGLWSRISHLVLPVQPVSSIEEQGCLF

Consider `C=C(/C(=C/C[C@H](OC(=O)c1ccncc1)c1ccc(CO)o1)c1cnc2ccccc2c1)C(C)C`, for which the composite z-score was 1.52 in [1]; 0.947 in assay [5]; 0.0249 in assay [7]; 0.963 in [8]; 1.05 in [9]; 0.523 in [10]. The z-score in assay [2] was 1.22 (inactive); in [3], -1.67 (inactive); in [4], 0.433 (inactive); in [6] it was -0.358 (inactive).

`COC(=O)[C@@]1(Cc2ccc(OC)cc2)[C@H]2c3cc(C(=O)N(C)C)n(Cc4ccc(OC(F)(F)F)cc4)c3C[C@H]2CN1C(=O)c1ccccc1`: the composite z-score in assay [1] was -0.708; in [5], 3.39; in assay [7] it was 0.106; in [8] it was -0.588; in assay [9], -0.354; in [10], 0.0139. The z-score in assay [2] was 0.461 (inactive); in assay [3], 1.08 (inactive); in assay [4], 0.649 (inactive); in assay [6], -1.08 (inactive).

For `[N-]=[N+]=NCc1ccccc1[C@H]1OC(c2ccc(OCCCO)cc2)=N[C@@]1(Cc1ccccc1N=[N+]=[N-])C(=O)NCC(O)CO` (stereo not given in full), the composite z-score was found to be 1.54 in assay [1]; 3.52 in assay [5]; 0.0511 in [7]; 0.0758 in assay [8]; 1.09 in assay [9]; 0.0201 in assay [10]. Moreover, the z-score in assay [2] was -0.527 (inactive); in assay [3] it was -0.451 (inactive); in assay [4], 0.134 (inactive); in assay [6], -0.221 (inactive).

`CN1C(=O)C2C=CC(C(O)c3cccn3C)N(Nc3ccc([N+](=O)[O-])cc3[N+](=O)[O-])C2C1=O` (stereo not given): the composite z-score in assay [1] is 0.0715; in [5] it was 0.711; in assay [7], 0.269; in [8], 0.5; in assay [9], -0.266; in assay [10], 0.0365. Moreover, the z-score in assay [2] is 0.82 (inactive); in assay [3], 1.33 (inactive); in assay [4] it was 0.731 (inactive); in assay [6] it was -0.345 (inactive).

Regarding `COc1cc2c(cc1O)C=[N+](Cc1sc3ccccc3c1Cl)CC2`, the composite z-score is 0.286 in assay [1]; -0.0121 in assay [5]; 0.0216 in assay [7]; 0.346 in [8]; -0.119 in [9]; -0.126 in assay [10]. Moreover, the z-score in [2] was -1.02 (inactive); in assay [3] it was -15.5 (active); in assay [4], -1.31 (inactive); in assay [6], 0.461 (inactive).

As for `NC(=O)NCC#Cc1ccc2c(c1)[C@]1(C(=O)N2)[C@H](C(=O)N2CCN(c3ncccn3)CC2)[C@H]2C(=O)O[C@H](c3ccccc3)[C@H](c3ccccc3)N2[C@@H]1c1ccc(O)cc1`, the composite z-score in assay [1] was 1.33; in assay [5] it was 0.828; in assay [7], 0.109; in assay [8] it was 0.517; in [9], 1.08; in assay [10], 0.0283. Moreover, the z-score in assay [2] is 0.541 (inactive); in assay [3], -0.281 (inactive); in [4], 0.971 (inactive); in assay [6], -0.653 (inactive).

For `COc1cc2c(cc1O)C(C1CC1)N(C)CC2` (stereo not given), the composite z-score in assay [1] is 0.153; in assay [5], 0.0629; in [7], 0.0112; in assay [8], 0.0427; in assay [9], -0.944; in [10] it was -0.171. Besides, the z-score in assay [2] was 0.814 (inactive); in assay [3], 0.74 (inactive); in [4] it was -0.531 (inactive); in assay [6], -0.965 (inactive).

In the case of `CC(=O)NCCCC[C@@H]1NC(=O)[C@@H]2C[C@H](C(=O)NCCCCCN)[C@H](c3cccc(OCCO)c3)N2C1=O`, the composite z-score in [1] came to 0.872; in [5] it was 1.66; in assay [7], 0.534; in assay [8], 1.42; in assay [9], 1.09; in assay [10], 0.101. The z-score in assay [2] is -3.85 (inactive); in [3] it was -0.31 (inactive); in [4], -0.858 (inactive); in [6], 1.36 (inactive).

Regarding `[N-]=[N+]=Nc1ccccc1[C@@H]1OC(c2ccc(OCCCO)cc2)=N[C@]1(Cc1ccccc1)C(=O)O`, the composite z-score in [1] is 1.56; in assay [5], 2.43; in assay [7], 0.106; in assay [8], 0.522; in [9] it was 1.05; in [10], -0.268. Moreover, the z-score was 0.85 (inactive) in [2], 0.594 (inactive) in assay [3], 1.82 (inactive) in [4] and 0.779 (inactive) in assay [6].

With `COC(=O)[C@@]1(Cc2ccc(F)cc2)[C@H]2c3cc(C(=O)N(C)C)n(Cc4ccc(OC(F)(F)F)cc4)c3C[C@H]2CN1C(=O)c1ccccc1`, the composite z-score in assay [1] is -1.21; in assay [5], 0.841; in assay [7], -0.0623; in [8], 0.149; in assay [9], -0.0482; in assay [10], 0.114. Further, the z-score in assay [2] is 0.784 (inactive); in assay [3], 1.13 (inactive); in assay [4] it was 1 (inactive); in assay [6], -0.623 (inactive).

Regarding `COC(=O)[C@@]1(Cc2ccc(F)cc2)[C@H]2c3cc(C(=O)N(C)C)n(CCc4ccc(OC)c(Br)c4)c3C[C@H]2CN1C(=O)c1ccccc1`, the composite z-score was -0.0641 in assay [1]; 2.52 in assay [5]; 0.768 in assay [7]; 0.716 in [8]; 0.346 in assay [9]; 0.557 in assay [10]. In addition, the z-score in assay [2] was -0.309 (inactive); in assay [3], -1.09 (inactive); in assay [4] it was -0.122 (inactive); in [6], -1.29 (inactive).

For `COC(=O)[C@@]1(Cc2ccc(F)cc2)[C@H]2c3cc(C(=O)N4CCCC4)n(Cc4ccc(C)c(F)c4F)c3C[C@H]2CN1C(=O)c1ccccc1`, the composite z-score in assay [1] was -1.69; in assay [5], 0.919; in assay [7] it was 0.136; in assay [8], -0.849; in assay [9], -0.338; in [10] it was -0.111. For the same compound, the z-score is 0.0074 (inactive) in assay [2], -0.0098 (inactive) in assay [3], 0.378 (inactive) in assay [4] and -0.477 (inactive) in assay [6].

In the case of `COCC(=C=CC[C@H](O)c1ccccc1OCCO)C[C@H](O)c1ccccn1`, the composite z-score in [1] was 1.14; in [5], 3.35; in [7] it was -0.138; in [8] it was 0.808; in [9] it was -0.0439; in assay [10], 0.122. Moreover, the z-score in assay [2] is 0.636 (inactive); in assay [3], -0.422 (inactive); in assay [4] it was -0.505 (inactive); in [6] it was 0.723 (inactive).

In the case of `COC(=O)[C@@]1(Cc2ccc(F)cc2)[C@H]2c3cc(C(=O)N4CCCC4)n(CCc4c[nH]c5ccccc45)c3C[C@H]2CN1C(=O)c1ccccc1`, the composite z-score in [1] is 1.38; in assay [5], 3.42; in assay [7], 0.323; in [8], 0.462; in assay [9], 1.01; in assay [10] it was 0.0688. The z-score is 0.519 (inactive) in [2], 1.68 (inactive) in assay [3], 7.25 (inactive) in assay [4] and -1.3 (inactive) in assay [6].

As to `CCCCCCCCCCC(O)C1C=CC2C(=O)N(c3ccccc3)C(=O)C2N1Nc1ccc(C#N)cc1` (stereo not given), the composite z-score in assay [1] stood at 1.37; in assay [5], 3.36; in assay [7] it was 0.12; in assay [8], 0.0931; in assay [9], 1.09; in assay [10], 0.0288. The z-score in assay [2] was 0.614 (inactive); in assay [3], 0.53 (inactive); in [4] it was 2.57 (inactive); in assay [6], -0.983 (inactive).

For the origin of these results see PubChem BioAssay.
